This is part of a sample that, as a whole, favours compounds with a hit. Of some 83,000 tested, about 20% had one in any assay.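 Each cell line was grown in a 96-well plate and treated with one concentration of compound for 48 hours. Values below 10 were considered active.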 Unmarked numbers belong to inactive results. The source made the active and inactive calls.

The source of these data is PubChem BioAssay (NCI).

Holding throughout (experiment): NCI-60 one-dose screen, 48 h (100 = growth as untreated, 0 = no growth, -100 = all killed)
The test system of one assay is HT29 colon. The note with it: 10 µM unless noted.
The next assay concerns SNB-75 CNS. The note with it: 10 µM unless noted.
For a further assay, the system named is SNB-19 CNS. The note with it: 10 µM unless noted.
For the next assay, the system named is U251 CNS. The settings on record: 10 µM unless noted.
A further assay has as its system PC-3 prostate. The settings on record: 10 µM unless noted.
For a further assay, the system named is SK-MEL-5 melanoma. The settings on record: 10 µM unless noted.
Another assay has as its system UACC-62 melanoma. The settings on record: 10 µM unless noted.
The subject of the next assay is SK-MEL-28 melanoma. The note with it: 10 µM unless noted.
In another assay the test system is SK-MEL-2 melanoma. The settings on record: 10 µM unless noted.
In the next assay the test system is EKVX NSCLC. The settings on record: 10 µM unless noted.
A further assay relates to SN12C renal. The settings on record: 10 µM unless noted.
The test system of a further assay is UO-31 renal. The note with it: 10 µM unless noted.
The next assay concerns TK-10 renal. The settings on record: 10 µM unless noted.
A further assay concerns ACHN renal. The note with it: 10 µM unless noted.
The test system of the next assay is CAKI-1 renal. The settings on record: 10 µM.
The next assay concerns A498 renal. The settings on record: 10 µM unless noted.
A further assay deals with CCRF-CEM leukemia. The note with it: 10 µM unless noted.
The next assay has as its system MOLT-4 leukemia. The note with it: 10 µM unless noted.
In another assay the test system is LOX IMVI melanoma. The settings on record: 10 µM unless noted.

Turning to `O=C1c2c(c3c4cccnc4[nH]c3c3ccc4ccccc4c23)C(=O)N1CCN1CCOCC1`, the growth with HT29 colon is 53.3%; in the assay on SNB-75 CNS it was 68%; in the assay on SNB-19 CNS it was 55.6%; in the assay with U251 CNS it was 51.6%; in the assay on PC-3 prostate, 62.1%; in the assay on SK-MEL-5 melanoma, 43.9%. Besides, the growth in the assay with UACC-62 melanoma is 57.7%; in the assay with SK-MEL-28 melanoma, 92.9%; with SK-MEL-2 melanoma it was 98.4%; in the assay with EKVX NSCLC, 86.7%; in the assay with SN12C renal it was 68.4%; with UO-31 renal, 54.5%. Also, the growth with TK-10 renal was 112%; in the assay with ACHN renal, 41.3%; in the assay with CAKI-1 renal, 46.2%; in the assay on A498 renal, 69%; with CCRF-CEM leukemia, 23.9%; in the assay with MOLT-4 leukemia, 7.9% (active).
Regarding `CCc1ccc(NC(=O)N[C@@H](Cc2cccc(C)c2)C(=O)N[C@@H]2C(=O)N3CCC[C@H]3C(=O)N3CCCC[C@H]3C(=O)N[C@@H](CO)C(=O)N3C[C@H](C)C[C@H]3C(=O)O[C@H]2C)c(F)c1`, the growth with HT29 colon is 33.5%; with SNB-75 CNS, 20.4%; in the assay with SNB-19 CNS it was 28.3%; with U251 CNS it was 31.7%; in the assay on PC-3 prostate it was 17.8%; in the assay with SK-MEL-5 melanoma it was -29.3% (active). In addition, the growth with UACC-62 melanoma was 25.9%; with LOX IMVI melanoma it was 32.8%; in the assay with SK-MEL-28 melanoma it was 38.1%; with EKVX NSCLC it was 30%; in the assay with SN12C renal it was 22.4%; in the assay with UO-31 renal, 29.6%. Besides, the growth was 52.9% in the assay with TK-10 renal; 32.2% in the assay with ACHN renal; 15.5% in the assay on CAKI-1 renal; 37.2% with CCRF-CEM leukemia; 41.8% in the assay with MOLT-4 leukemia.
For the molecule `C/C(=C(/c1ccc(O)cc1)c1ccc(OCCN2CCCCCC2)cc1)c1ccccc1`, the growth with HT29 colon is -8.88% (active); in the assay with SNB-75 CNS, 71.2%; in the assay with SNB-19 CNS it was 64.3%; in the assay on U251 CNS, 41.2%; in the assay on PC-3 prostate, 44.1%; in the assay on SK-MEL-5 melanoma, 58.4%. The growth in the assay on UACC-62 melanoma was 56.9%; with LOX IMVI melanoma, 5.39% (active); with SK-MEL-28 melanoma it was 21%; with EKVX NSCLC, 59%; with SN12C renal, 57.2%; with UO-31 renal it was 29.4%. The growth in the assay with TK-10 renal was 92.6%; in the assay on ACHN renal, 58.7%; in the assay with CAKI-1 renal it was 39.2%; with A498 renal, 74.6%; in the assay on CCRF-CEM leukemia, 60%.
Regarding `CCOC(=O)/C(F)=C/C1CC1C1CCCCC1` (stereo not given), the growth in the assay on HT29 colon was 111%; in the assay with SNB-75 CNS it was 95.2%; with SNB-19 CNS it was 98.5%; in the assay on U251 CNS, 105%; with PC-3 prostate it was 102%; in the assay on SK-MEL-5 melanoma, 99.8%. The growth in the assay with UACC-62 melanoma was 95.5%; in the assay with LOX IMVI melanoma, 98%; in the assay with SK-MEL-28 melanoma, 100%; in the assay on EKVX NSCLC, 110%; in the assay with SN12C renal, 103%; in the assay on UO-31 renal it was 91.5%. Further, the growth in the assay with TK-10 renal was 95.3%; in the assay with ACHN renal, 105%; in the assay with CAKI-1 renal it was 90.9%; in the assay on A498 renal, 97.2%; in the assay on CCRF-CEM leukemia, 114%; in the assay with MOLT-4 leukemia, 102%.
For the molecule `CC(C)(C)n1nnnc1C(Nc1nccs1)c1cc2cccc3ccc4cccc1c4c32` (stereo not given), the growth in the assay with HT29 colon is 104%; in the assay with SNB-75 CNS it was 95.7%; in the assay with SNB-19 CNS, 88.8%; in the assay with U251 CNS, 89.3%; in the assay on PC-3 prostate, 90.1%; in the assay with SK-MEL-5 melanoma, 94%. Further, the growth in the assay with UACC-62 melanoma is 48.8%; with LOX IMVI melanoma, 96.3%; with SK-MEL-28 melanoma it was 101%; in the assay on EKVX NSCLC it was 91%; in the assay on SN12C renal it was 98.5%; with UO-31 renal it was 84.9%. Besides, the growth with TK-10 renal was 99%; in the assay on ACHN renal, 97.4%; in the assay with CAKI-1 renal, 51.1%; with CCRF-CEM leukemia, 98.7%; with MOLT-4 leukemia, 96.6%.
As to `Cc1ccc(/C=C/c2nn3c(-c4ccco4)nnc3s2)cc1`, the growth with HT29 colon was 103%; in the assay on SNB-75 CNS it was 108%; with SNB-19 CNS it was 92.6%; with U251 CNS it was 101%; in the assay with PC-3 prostate, 98.4%; with UACC-62 melanoma it was 90.7%. Also, the growth was 105% in the assay with LOX IMVI melanoma; 94.1% with SK-MEL-28 melanoma; 108% in the assay with EKVX NSCLC; 107% with SN12C renal; 85.6% in the assay on UO-31 renal; 99.9% with ACHN renal. The values for the growth in the assay with CAKI-1 renal, with A498 renal and in the assay with CCRF-CEM leukemia were 86.8%, 89% and 98.9%, respectively.
Turning to `CN1C(=O)N(C)C2Nn3c(s/c(=C\c4ccccn4)c3=O)=NC21` (stereo not given), the growth with HT29 colon is 110%; in the assay on SNB-75 CNS it was 105%; in the assay with SNB-19 CNS, 100%; in the assay on U251 CNS, 105%; with SK-MEL-5 melanoma, 102%; in the assay with UACC-62 melanoma, 90.6%. The growth is 99.6% in the assay on LOX IMVI melanoma; 104% with SK-MEL-28 melanoma; 102% with SK-MEL-2 melanoma; 99.7% with EKVX NSCLC; 104% with SN12C renal; 88.1% in the assay on UO-31 renal. The growth with TK-10 renal is 111%; in the assay with CAKI-1 renal, 97.1%; in the assay on A498 renal, 105%; in the assay on CCRF-CEM leukemia it was 102%; in the assay on MOLT-4 leukemia, 110%.
In the case of `Oc1ccccc1-c1nnc(SCc2ccc(O)c3ncccc23)n1-c1ccccc1`, the growth is 14.6% in the assay with HT29 colon; 16.5% in the assay on SNB-19 CNS; 11.5% in the assay with U251 CNS; 20.5% in the assay with PC-3 prostate; -60.3% (active) in the assay on SK-MEL-5 melanoma; -8.29% (active) in the assay with UACC-62 melanoma. The growth was 3.79% (active) in the assay with LOX IMVI melanoma; 14.8% in the assay with SK-MEL-28 melanoma; 23.1% with SK-MEL-2 melanoma; -0.459% (active) with EKVX NSCLC; -9.38% (active) in the assay with UO-31 renal; 18.9% in the assay with TK-10 renal. The growth with ACHN renal was 8.88% (active); in the assay with CAKI-1 renal it was 11.3%; in the assay with A498 renal, -6.54% (active); in the assay with CCRF-CEM leukemia, 7.6% (active); with MOLT-4 leukemia, 18%.
Regarding `O=C(/C=C1\C=CN(CCCCCCF)c2ccccc21)n1ccc2ccccc21`, the growth is 98.3% in the assay with HT29 colon; 97.1% with SNB-19 CNS; 98.9% in the assay with U251 CNS; 84.7% in the assay with PC-3 prostate; 94.4% in the assay on SK-MEL-5 melanoma; 76% in the assay with UACC-62 melanoma. The growth with LOX IMVI melanoma was 101%; in the assay with SK-MEL-28 melanoma it was 106%; in the assay with SK-MEL-2 melanoma it was 111%; in the assay with EKVX NSCLC, 79%; in the assay on SN12C renal it was 90.5%; with UO-31 renal, 71.5%. Besides, the growth with TK-10 renal was 115%; in the assay with ACHN renal it was 97.4%; with CAKI-1 renal, 86.5%; in the assay on A498 renal, 96.3%; in the assay on CCRF-CEM leukemia, 96.1%; in the assay with MOLT-4 leukemia, 106%.
On to `O=S(=O)(NC1CC2CCC1C2)c1ccc2c(c1)C(=NO)c1cc(S(=O)(=O)NC3CC4CCC3C4)ccc1-2` (stereo not given), for which the growth in the assay with HT29 colon was 22.3%; in the assay on SNB-75 CNS, 37.2%; in the assay with SNB-19 CNS it was 63.3%; with U251 CNS, -64.2% (active); in the assay with PC-3 prostate, 59.2%; in the assay with SK-MEL-5 melanoma, 93%. Besides, the growth was 71% in the assay on UACC-62 melanoma; -90.5% (active) in the assay with LOX IMVI melanoma; 92.3% with SK-MEL-28 melanoma; 98.1% in the assay on SK-MEL-2 melanoma; 34.6% in the assay with SN12C renal; -93% (active) in the assay with UO-31 renal. Moreover, the growth in the assay on TK-10 renal is 95.6%; with ACHN renal it was -95.4% (active); with CAKI-1 renal, -97.5% (active); with A498 renal, 89.4%; in the assay on CCRF-CEM leukemia, -18.8% (active); in the assay with MOLT-4 leukemia, 47.1%.
For the molecule `O=C(Nc1cc(F)cc2cccnc12)c1cnc(N2CCOCC2)cn1`, the growth was 30.1% with HT29 colon; 88.6% with SNB-19 CNS; 94.6% with U251 CNS; 62.9% with PC-3 prostate; 83.5% in the assay with SK-MEL-5 melanoma; 84.9% with UACC-62 melanoma. In addition, the growth in the assay on LOX IMVI melanoma was 19.4%; in the assay with SK-MEL-28 melanoma, 77.4%; with SK-MEL-2 melanoma, 96%; in the assay on EKVX NSCLC, 63.6%; in the assay with SN12C renal, 83.5%; in the assay with UO-31 renal, 46.1%. In addition, the growth in the assay on TK-10 renal was 61.6%; with ACHN renal, 34.8%; in the assay on CAKI-1 renal, 64.9%; in the assay with A498 renal, 86.6%; with CCRF-CEM leukemia, 28.6%; in the assay on MOLT-4 leukemia it was 29.7%.
